An excerpt weighted towards active compounds, which were near 4.7% of everything screened.
TIM10 inh = inhibits growth of TIM10 yeast strain. S. cerevisiae TIM10 strain growth, BacTiter-Glo luminescence, 24 h. inhibition, % at 10 µM. hit rate 1.4% among 330,000;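 active = inhibition of 40% or more at the single tested concentration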;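 also: wild-type TIM10 isogenic control strain grown at permissive 25 °C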
EBI2 antag = antagonists of human EBI2 receptor. hit rate 0.81% among 360,000. inhibition, % at 5 µM. EBI2 beta-arrestin recruitment, luminescence, 7a,25-OHC stimulated. P32249; in the data active = inhibition above about 38%;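 also: enzyme fragment complementation signal reports receptor beta-arrestin coupling in cells; 0% = agonist plus DMSO wells and 100% = wells without agonist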
Target sequence (P32249 whole entry, looked up, the tested form may be a part): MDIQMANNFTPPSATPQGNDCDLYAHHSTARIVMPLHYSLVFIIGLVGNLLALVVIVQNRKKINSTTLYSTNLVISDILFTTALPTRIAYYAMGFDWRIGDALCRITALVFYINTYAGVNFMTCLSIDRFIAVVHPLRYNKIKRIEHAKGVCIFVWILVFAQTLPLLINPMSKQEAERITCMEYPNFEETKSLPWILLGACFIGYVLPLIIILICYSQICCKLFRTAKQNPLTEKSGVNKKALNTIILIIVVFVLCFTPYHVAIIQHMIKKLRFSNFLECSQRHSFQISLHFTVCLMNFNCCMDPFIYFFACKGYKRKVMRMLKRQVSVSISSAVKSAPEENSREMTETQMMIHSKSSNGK
tim23-1 inh = inhibits growth of tim23-1 mutant yeast. inhibition, % at 20 µM. AID 463212. S. cerevisiae tim23-1 growth, BacTiter-Glo luminescence, 24 h. hit rate 1.3% among 330,000;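 active = growth inhibition of the mutant yeast at or above 50%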;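 also: temperature-sensitive mutant grown at 25 °C; plate controls were DMSO-treated mutant yeast for no effect and medium wells lacking yeast for full effect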
PfHsp90 set2 = inhibits growth of yeast expressing Plasmodium falciparum Hsp90 | inhibition, % at 9.4 µM | hit rate 0.32% among 310,000 | S. cerevisiae expressing PfHsp90, BacTiter-Glo ATP, 48 h; yeast lacking PDR1 and PDR3 efflux regulators;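 active = every replicate shows inhibition above about 80%, whatever the replicate mean, limit read from the data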;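 also: 0% = DMSO neutral controls and 100% = 20 µM radicicol positive controls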
SKKanGAS inh = SKKanGAS growth inhibition; inhibition, % at 7.5 µM; hit rate 1.3% among 300,000; S. pyogenes SKKanGAS, kanamycin growth, BacTiter-Glo, 6 h;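 active = mean replicate score, as percent of positive control median, at least 50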;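 also: strain carries kanamycin resistance gene driven by streptokinase promoter and grows in 40 µg/ml kanamycin; loss of luminescence reflects streptokinase promoter inhibition or plain growth inhibition; 0% = median of DMSO wells and 100% = positive control at its reference dose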
tim10-1 inh = tim10-1 yeast growth inhibition. S. cerevisiae tim10-1 ts strain growth, BacTiter-Glo, 24 h. inhibition, % at 20 µM. hit rate 2.2% among 330,000. AID 463190;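 active = inhibition of at least 40%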;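 also: mutant grown at 25 °C; 0% = DMSO wells with yeast and 100% = wells holding no yeast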
tim10-1 conf = tim10-1 yeast growth inhibition, confirmed | shares compounds with tim10-1 inh | S. cerevisiae tim10-1 ts strain growth, BacTiter-Glo, 24 h | inhibition, % at 20 µM | hit rate 56% among 7,400 | AID 463213;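 active = inhibition of yeast growth at or above a set limit in either of two repeat tests at 20 µM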;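 also: tim10-1 mutant grown at permissive 25 °C to find synthetic lethal compounds; 0% = DMSO yeast wells and 100% = medium wells without yeast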
Active calls of the source: *; x = no result shown.

SMILES | TIM10 inh | EBI2 antag | tim23-1 inh | PfHsp90 set2 | SKKanGAS inh | tim10-1 inh | others
Fc1ccc2c(c1)nnn2C1CCN(Cc2nnnn2CCc2ccccc2)CC1 | 27 | 12 | 9 | x | -4 | 40* | tim10-1 conf=25
COc1ccc(OC)c(-n2c(O)c(C=Nc3c(C)n(C)n(-c4ccccc4)c3=O)c(=O)[nH]c2=S)c1 | 7 | 3 | -5 | x | 0 | -5
Cc1cc(/C=C2\C(=O)NC(=O)N(c3ccc(Cl)cc3)C2=O)c(C)n1-c1sc2c(c1C#N)CCCC2 | 15 | 29 | 31 | -3 | 20 | 41* | tim10-1 conf=14
Cc1oc2ccc(OC(=O)N(C)C)cc2c1C(=O)OC(C)C | 34 | -25 | 36 | 0 | -3 | 42* | tim10-1 conf=24
C=CCn1c(O)c(C(CC)=NCC2CCCO2)c(=O)[nH]c1=O (configuration not stated) | -2 | -12 | -1 | -8 | -10 | 0
Clc1ccc(CO/N=C(\Cn2ccnc2)c2ccc(Cl)cc2Cl)c(Cl)c1 | -72 | x | -41 | x | 96* | 33
CCCNC1=C(C)C(=O)C2=C(C1=O)C(COC(N)=O)[C@]1(OC)C3NC3CN21 (some centres not stated) | 6 | -10 | 6 | -10 | 109* | 3
Oc1ccccc1Cl | 6 | -5 | -1 | 21 | x | -12
CN1CCC(N(C)c2ccc(C(N)=O)cc2[N+](=O)[O-])CC1 | -10 | 0 | -7 | -33 | -7 | 4
Cc1c(CCN)ccc2c1[nH]c1ccccc12 | 19 | -12 | 26 | 6 | 16 | 41* | tim10-1 conf=15
CN(C(=O)Oc1cccc2cccnc12)c1ccccc1 | -6 | 7 | 10 | -32 | 1 | 28
CCn1c(O)c(C=Nc2ccc(S(N)(=O)=O)cc2)c(=O)n(CC)c1=S | 2 | -7 | 10 | 5 | -3 | 10
C=C1C(=O)O[C@@H]2C[C@@H](C)[C@@H]3C=CC(=O)[C@@]3(C)[C@@H](OC(=O)CC(=O)O[C@H]3[C@@H]4C(=C)C(=O)O[C@@H]4C[C@@H](C)[C@@H]4C=CC(=O)[C@]43C)[C@H]12 | 14 | 51* | 13 | 6 | -9 | 7
O=c1c2ccccc2[se]n1-c1ccccc1 | 16 | 62* | 5 | 5 | 88* | 55* | tim10-1 conf=90*
COc1ccc(CCNCc2c(OC)ccc3ccccc23)cc1 | 8 | -3 | 10 | -6 | 4 | 26
Cc1cc(OCC(=O)NC(Cc2ccc(Cl)cc2)C(=O)O)c2c3c(c(=O)oc2c1)CCC3 (configuration not stated) | 1 | 0 | -9 | 10 | 12 | 10
CC1(C)N2CC3([N+](=O)[O-])CN1CC([N+](=O)[O-])(C2)C3 | -6 | -8 | 6 | 12 | 2 | -12
O=C1/C(=C/c2cc([N+](=O)[O-])ccc2Cl)N2CCC1CC2 | 25 | -17 | 49 | 10 | 4 | 48* | tim10-1 conf=35*
CCOC(=O)C1(CCc2ccccc2)CCN(Cc2cccc3c2OCO3)CC1 | -4 | 27 | 14 | -6 | 8 | 40* | tim10-1 conf=14
Cc1cccc(-c2nc3ccc(C(=O)N4CCC5(CC4)OCCO5)cc3nc2-c2cccc(C)c2)c1 | 13 | 15 | 36 | -17 | 15 | 40* | tim10-1 conf=4
Cc1nc2c(-c3ccc(F)cc3)c(C)nn2c(C)c1CCC(=O)N1CCC2(CC1)OCCO2 | 13 | -7 | 8 | x | -6 | 40* | tim10-1 conf=26
CCN(CC)S(=O)(=O)c1cc(NC(=O)C(C)N2CC=C(c3ccccc3)CC2)ccc1C (configuration not stated) | 12 | 26 | 16 | 23 | 23 | 40* | tim10-1 conf=2
CN1CC(C(=O)c2cccc(C(F)(F)F)c2)C(c2ccc(Cl)cc2)C1 (configuration not stated) | 8 | -15 | 18 | -26 | 8 | 41* | tim10-1 conf=28
CC(C)CNC(=O)c1c(N)n(Cc2ccc3c(c2)OCO3)c2nc3ccccc3nc12 | 27 | 32 | 39 | 19 | 23 | 43* | tim10-1 conf=25
c1ccc(Nc2ccc(Nc3ccccc3)cc2)cc1 | 15 | 3 | 22 | 3 | x | 31
SMILES | TIM10 inh | EBI2 antag | tim23-1 inh | PfHsp90 set2 | SKKanGAS inh | tim10-1 inh | others
CCCCn1c(O)c(/C=C/C=Nc2ccccc2)c(=O)[nH]c1=O | -15 | 0 | 3 | -13 | 1 | 16
CCC(=NCc1cc(OC)cc(OC)c1)c1c(O)[nH]c(=O)[nH]c1=O | -11 | -10 | -4 | -8 | 0 | -2
CCCCCn1c(=O)c(C(=O)Nc2ccccc2C)c(O)c2ccccc21 | -10 | 7 | 1 | 5 | -2 | -5
Cc1cc(Br)c(NC(=O)CN2CC=C(c3ccccc3)CC2)c(Br)c1 | 23 | 3 | 42 | -5 | -6 | 38
CCCCn1c(=O)c(C(=O)NCc2ccccc2Cl)c(O)c2ccccc21 | -1 | 8 | 5 | -2 | 50* | -29
CCCC12CN3CC(CCC)(CN(C1)C3c1ccccn1)C2=O (configuration not stated) | -5 | -5 | -2 | x | 75* | 19
Cc1ccccc1-[n+]1c(-c2ccccc2)cc(-c2ccccc2)cc1-c1ccccc1 | -12 | 8 | -9 | 6 | -2 | 42* | tim10-1 conf=28
O=C1CCC2(O)C3Cc4ccc(O)c5c4C2(CCN3Cc2ccoc2)C1O5 (configuration not stated) | x | -2 | x | x | x | x
C/C=C1/CC(C)C(C)(O)C(=O)OCC2CCN3CCC(OC1=O)C23 (configuration not stated) | 13 | -2 | 7 | -5 | x | 11
Clc1ccc(CSC(Cn2ccnc2)c2ccc(Cl)cc2Cl)cc1 (configuration not stated) | -167 | 13 | 5 | 90* | x | -37
CC(C)OCCCNC(=O)c1c(N)n(Cc2cccs2)c2nc3ccccc3nc12 | 30 | 71* | 42 | -10 | 37 | 35
CC1CCOC(=O)C=CC=CC(=O)OC2CC3OC4C5OC5(C)C(O)CC4(COC(=O)C1O)C2(C)C31CO1 (configuration not stated) | x | -2 | x | -8 | x | x
Oc1cccc2cccnc12 | x | -15 | x | x | 94* | x
Cc1cccc(OP(=O)(NCc2ccccc2)Oc2cccc(C)c2)c1 | 34 | 32 | 38 | -20 | 5 | 26
COCCNC(=O)c1c(NC(=O)c2ccc(Br)o2)n(Cc2ccccc2)c2nc3ccccc3nc12 | 16 | 15 | 18 | 9 | 61* | 31
O=[N+]([O-])c1ccc(Cl)c([N+](=O)[O-])c1 | 26 | -4 | 44 | -9 | x | 45* | tim10-1 conf=39*
O=C1CC(=O)N(Cc2ccccc2)C(=S)N1 | 8 | -6 | -4 | 3 | -3 | -6
CCOP(=S)(NN(Cc1ccccc1)C(=O)c1ccccc1)OCC | 11 | 5 | 24 | 6 | 1 | 1
C=CCn1c(O)c(C(C)=Nc2ccc(C(=O)O)cc2)c(=O)[nH]c1=O | -5 | -9 | -9 | -8 | -17 | -7
CCOC(=O)C1(CCc2ccccc2)CCN(Cc2cccc3cnccc23)CC1 | -10 | 27 | 7 | -16 | 6 | 20
CCCCn1c(O)c(C(C)=Nc2ccc(OCC)cc2)c(=O)[nH]c1=O | 7 | 1 | 37 | -14 | 65* | 22
